Data taken from PubChem BioAssay AID504848 (National Center for Advancing Translational Sciences (NCATS), 2011).
The campaign covered roughly 2,300 compounds. About 1,400 (61%) were called active. Not shown: some 29% with an inconclusive outcome. Calls follow the shape of the dose curve; as a rule, active = well fitted inhibition curve with a large enough effect; inconclusive = small, poorly fitted or top-dose-only effect, or effect the other way; inactive = no such curve, though single readings can be large or run the other way. The set was probably picked from earlier hits. The list shows a part of the results.
Potency is read from the fitted curve at half-maximal effect.

Assay: Confirmation screen for delayed death inhibitors of the malarial parasite plastid, 96 hour incubation; also: nearly all actives have a fitted effect of over 60% in size
Details: P. falciparum luciferase growth in erythrocytes; series mostly up to 28.7 µM
In short: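 Two-generation (96 h, 37 C) exposure of P. falciparum carrying an integrated firefly luciferase reporter in erythrocytes, 0.1% parasitemia and 2% hematocrit final, Albumax-supplemented RPMI. Luminescence decrease measures growth inhibition.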
For `COc1ccc(NC(=O)c2cccc(NC(=O)c3ccccc3)c2)c(OC)c1`, the Potency was 8.91 µM (active). For `Cc1cc(C(=O)N2CCCC(N3CCN(c4cccc(C(F)(F)F)c4)CC3)C2)c(C)o1` (configuration not stated), the Potency was 10 µM (active). With `O=C(Nc1ccccc1C(F)(F)F)N1CCN(c2ccc3nnc(-c4ccc(F)cc4)n3n2)CC1` the Potency was 3.98 µM (active). For `O=C(c1[nH]ncc1-c1cccc(Br)c1)C1CO1` (configuration not stated), the Potency was 12.6 µM (active). With `COC(=O)c1ccccc1SC1CC(=O)N(c2ccccc2)C1=O` (configuration not stated) the Potency was “inactive”. In the case of `COc1cc(CN2CCN(CC#Cc3ccccc3)CC2CCO)cc(OC)c1` (configuration not stated), the Potency was 14.1 µM (active). For `CCOc1ccc(-n2c(N)c(-c3nc4ccccc4n3C)c3nc4ccccc4nc32)cc1`, the Potency was 3.98 µM (active). For `O=C(/C=C/Sc1ncn[nH]1)c1ccc(Cl)cc1`, the Potency was 12.6 µM (active). With `Cc1cc(C(=O)N(C)CC2CCCN(CCc3ccc(F)cc3)C2)c(C)o1` (configuration not stated) the Potency was 14.1 µM (active). In the case of `O=C(/C(=C/c1ccc(Cl)cc1)c1nc2ccccc2[nH]1)c1ccccc1`, the Potency was 1.26 µM (active). With `Cc1c(C)n2c(SCC(=O)Nc3ccc4c(c3)OCCO4)nnc2[nH]c1=O` the Potency was 1.58 µM (active). For `CCOC(=O)CSc1nc2sc3c(c2c(=O)n1C1CCCCC1)CCN(C)C3`, the Potency was 2 µM (active). With `CCCN1CCN(C(=O)C2CCN(S(=O)(=O)c3ccc4c(c3)NC(=O)C(C)S4)CC2)CC1` (configuration not stated) the Potency was 7.08 µM (active). For `COC(=O)C1=CN(Cc2ccc(F)cc2)C=C(C(=O)OC)C1c1ccc(O)c(OC)c1`, the Potency was 10 µM (active). With `CC(=O)/C(C#N)=C1\NC(=O)C(Cc2cc(Cl)ccc2Cl)S1` (configuration not stated) the Potency was 14.1 µM (active). With `COc1cccc(CNC(=O)c2cc3oc4ccccc4c3n2C)c1OC` the Potency was “inactive”. With `COc1ccc2cc3cc(C(=O)N(C)C4CCCCC4)oc3nc2c1` the Potency was 10 µM (active). For `CC1CCN(c2ccc3nnc(CCC(=O)N4CCN(c5ccccc5F)CC4)n3n2)CC1`, the Potency was 10 µM (active). With `COC(=O)c1c(NC(=O)c2ccco2)sc2c1CC(C)(C)NC2(C)C` the Potency was 14.1 µM (active). With `O=S(=O)(c1ccc(F)cc1)N1CCc2ccccc2C1` the Potency was 12.6 µM (active). With `CCOC(=O)CCC(=O)Nc1ncnc2c1C(c1ccccc1)c1c(ccc3ccccc13)O2` (configuration not stated) the Potency was 7.94 µM (active). For `Cn1nnnc1Sc1ncnc2scc(-c3ccsc3)c12`, the Potency was 3.98 µM (active). With `O=C(CSc1nc2ccccc2c(=O)[nH]1)Nc1cccc([N+](=O)[O-])c1` the Potency was 14.1 µM (active). In the case of `COc1ccc2c(C)c(CCC(=O)NC3CC3)c(=O)oc2c1C`, the Potency was 3.55 µM (active). For `COc1ccc(-c2cc(C(=O)N/N=C/c3ccc4c(c3)OCO4)c3ccccc3n2)c(OC)c1`, the Potency was 11.2 µM (active). In the case of `COc1ccc(Cl)cc1/C=C/c1ccc2cccc(O)c2n1`, the Potency was 5.62 µM (active). For `CN1/C(=C\C(=O)CSc2cccc[n+]2[O-])C(C)(C)c2ccccc21`, the Potency was 15.8 µM (active). In the case of `O=S(=O)(c1ccc(Cl)c(NC(=S)N/N=C/c2ccc(O)cc2)c1)N1CCOCC1`, the Potency was 5.01 µM (active). For `Cc1c(O)ccc(C(=O)CN2CCN(Cc3ccc4c(c3)OCO4)CC2)c1O`, the Potency was 5.01 µM (active). With `COC(=O)[C@H](Cc1ccccc1)N(C)S(=O)(=O)c1cccc(S(=O)(=O)N(C)[C@@H](Cc2ccccc2)C(=O)OC)c1` the Potency was 14.1 µM (active). For `CCCCCCn1c(SCCC)nc2c1c(=O)[nH]c(=O)n2C`, the Potency was 14.1 µM (active). With `Cc1oc(-c2ccccc2Cl)nc1CSCC(=O)N1CCCC1` the Potency was 11.2 µM (active). With `Cc1cccc2c1NC(=O)/C2=C\C(=O)c1cccs1` the Potency was “inactive”. In the case of `CCc1ccc(OCCNC(=O)c2ccccc2SCc2ccccc2)cc1`, the Potency was 12.6 µM (active). In the case of `O=C(Nc1ccccc1N1CCOCC1)c1ccc(F)c(S(=O)(=O)N2CCOCC2)c1`, the Potency was 8.91 µM (active). In the case of `Clc1cccc(CN2CCc3c([nH]c4ccccc34)C2)c1`, the Potency was 12.6 µM (active). In the case of `CCc1nnc(NC(=O)CSc2ncnc3c2cnn3-c2ccc(OC)cc2)s1`, the Potency was 12.6 µM (active). For `C#CCn1c(S(=O)(=O)Cc2ccc(F)cc2)nc(-c2ccccc2)c1-c1ccccc1`, the Potency was 12.6 µM (active). In the case of `CC(=O)NCCC(=O)Nc1cc(S(=O)(=O)N2CCOCC2)ccc1Oc1ccccc1`, the Potency was 10 µM (active). With `CSc1ccc(CNC(=O)C(C)n2nc(C)c3c(C)n(-c4ccccc4)nc3c2=O)cc1` (configuration not stated) the Potency was 11.2 µM (active). For `Cc1ccc2cc3cc(C(=O)NCCCN4CCCC4=O)oc3nc2c1`, the Potency was 1 µM (active). For `Cc1cccc(N/N=C(\C(N)=O)C2=NC(C)(C)Cc3ccccc32)c1`, the Potency was 3.98 µM (active). With `Nc1cc[n+](CC(=O)c2ccc3c(c2)OCCO3)cc1` the Potency was 4.47 µM (active). In the case of `O=C(CSc1nnc(NC(=O)c2ccccc2[N+](=O)[O-])s1)NCC1CCCO1` (configuration not stated), the Potency was 14.1 µM (active). For `CC[C@@H](C)C(NC(=O)OC(C)(C)C)c1cn([C@@H](Cc2ccc(O)cc2)C(=O)N2CCN(C(=O)OC(C)(C)C)CC2)nn1` (some centres not stated), the Potency was 8.91 µM (active). For `O=C(NC1CCCC1)C1CC(=O)N(CCc2ccccc2)C1` (configuration not stated), the Potency was “inactive”. In the case of `CN(c1ccccc1)S(=O)(=O)c1nnc(NC(=O)COc2ccccc2F)s1`, the Potency was 12.6 µM (active). For `Cc1c(NC(=O)c2ccc(Cl)c(S(=O)(=O)N3CCCCC3)c2)c(=O)n(-c2ccccc2)n1C`, the Potency was 10 µM (active). With `c1ccc2c(c1)Nc1cc3ccccc3cc1S2` the Potency was 3.98 µM (active). For `COC(=O)CCC(=O)OC1(C)C(=O)C=C2C=C(C3CC3)N(CCCOC(C)C)C=C2C1=O` (configuration not stated), the Potency was 1.12 µM (active). In the case of `C=CCNC(=O)c1onc(CSc2ccc(C(C)C)cc2)c1C(=O)O`, the Potency was “inactive”. For `CCOC(=O)c1c(-c2ccc(F)cc2)csc1NC(=O)c1c(-c2ccccc2)noc1C`, the Potency was 7.08 µM (active). In the case of `O=C(c1ccc(CS(=O)c2ccccc2Cl)o1)N1CCN(c2ccccn2)CC1` (configuration not stated), the Potency was 1.41 µM (active). For `C=C1C(=O)O[C@@H]2[C@H]1CC[C@H](C)[C@]1(O)CCC(=O)[C@@]21C`, the Potency was 7.08 µM (active). For `NC1=NC[C@H](Cc2ccc(O)cc2)N1CCc1cccc(F)c1`, the Potency was 3.16 µM (active). In the case of `CCCc1c(NC(=O)Nc2ccc(F)cc2)cnn1-c1ccc(Cl)cc1`, the Potency was 10 µM (active). For `CCC1CCC(C(=O)NC(CCSC)C(=O)NCCN(CC(C)C)CC(C)C)CC1` (configuration not stated), the Potency was 7.08 µM (active).
